Laboratory results published in the supplement of paper PMC11732987, “Enantioselective OTUD7B fragment discovery through chemoproteomics screening and high-throughput optimisation” (Communications Chemistry, 2025).

Assays:
Assay in all cases: log2 ratio of Biotin-Ahx-Ub-VS probe labelling (compound/DMSO); higher = less target engagement, active = hit call of the paper (q ≤ 0.05, log2 ratio ≤ -1)
Conditions in all cases: treatment time: 3 h
[1] = compound: CCC1N(CCc2sccc12)C(=O)CCl
Method in brief: (§1)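 HEK293T lysate (495 µg per sample, in Tris/CHAPS/IGEPAL buffer with protease inhibitors) was exposed in triplicate to compound at 50 or 200 µM, or to DMSO, for 3 h, then to Biotin-Ahx-Ub-VS (0.5 µM final) for 1 h. The labelled DUBs were enriched on NeutrAvidin, digested with LysC and trypsin, and analysed by diaPASEF LC-MS/MS. Average base-two log ratios of compound over DMSO came from median-normalised label-free quantities by unpaired t-test. Only proteins with at least 2 unique peptides were used.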

[2] = compound: CN1c2ccccc2C(CS1(=O)=O)NC(=O)CCl
Method in brief: as §1

[3] = compound: Cl.ClCC(=O)N1CCc2ncncc2C1
Method in brief: as §1

[4] = compound: Cl.Cn1ncc2C(CCCc12)NC(=O)CCl
Method in brief: as §1

[5] = compound: ClCC(=O)NC1CCOc2ccccc12
Method in brief: as §1

[6] = compound: CCC1N(CCc2cc(OC)c(Cl)cc12)C(=O)CCl
Method in brief: as §1

[7] = compound: CCCC1N(CCc2cc(OC)c(OC)cc12)C(=O)CCl
Method in brief: as §1

[8] = compound: ClCC(=O)NC1CCCc2ccccc12
Method in brief: (§2)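 Average ratios of compound to vehicle were obtained by unpaired t-test. Beforehand, 495 µg samples of HEK293T lysate in buffer with protease inhibitors were treated in triplicate with compound over a concentration series or vehicle for 3 h, then with 0.5 µM final Biotin-Ahx-Ub-VS for 1 h. Labelled deubiquitinases were NeutrAvidin-enriched, digested and quantified label-free by diaPASEF LC-MS/MS in Spectronaut, normalised to the global median. Values are log2 and cover proteins with at least two unique peptides.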

[9] = compound: ClCC(=O)N[C@@H]1CCCc2ccccc12
Method in brief: as §2

[10] = compound: ClCC(=O)N[C@H]1CCCc2ccccc12
Method in brief: as §2

Measured: log2 ratio of Biotin-Ahx-Ub-VS probe labelling

UniProt Q70EL2
Sequence of UniProt Q70EL2 (Q70EL2 whole entry): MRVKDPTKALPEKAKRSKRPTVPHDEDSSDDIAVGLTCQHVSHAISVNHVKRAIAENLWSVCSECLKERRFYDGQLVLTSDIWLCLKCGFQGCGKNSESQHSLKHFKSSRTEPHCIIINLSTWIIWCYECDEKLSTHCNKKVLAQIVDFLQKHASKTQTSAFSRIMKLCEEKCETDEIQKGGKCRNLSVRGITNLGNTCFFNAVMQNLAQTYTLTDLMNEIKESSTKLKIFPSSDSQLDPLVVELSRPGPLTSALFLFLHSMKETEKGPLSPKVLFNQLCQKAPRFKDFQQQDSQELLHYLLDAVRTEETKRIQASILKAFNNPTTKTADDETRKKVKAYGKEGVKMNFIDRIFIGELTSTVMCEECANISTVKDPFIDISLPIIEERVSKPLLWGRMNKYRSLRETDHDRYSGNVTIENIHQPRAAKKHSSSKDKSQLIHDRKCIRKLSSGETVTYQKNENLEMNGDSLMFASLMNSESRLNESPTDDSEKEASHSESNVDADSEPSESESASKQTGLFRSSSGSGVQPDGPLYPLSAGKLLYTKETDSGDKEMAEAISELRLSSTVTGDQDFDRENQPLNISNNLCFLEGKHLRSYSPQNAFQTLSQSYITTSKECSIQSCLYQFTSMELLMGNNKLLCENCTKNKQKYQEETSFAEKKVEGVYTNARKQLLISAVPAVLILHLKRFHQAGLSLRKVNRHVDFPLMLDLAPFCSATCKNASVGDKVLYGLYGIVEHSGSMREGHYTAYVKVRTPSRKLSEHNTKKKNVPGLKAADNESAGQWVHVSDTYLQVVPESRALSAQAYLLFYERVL
inactive: [1]; compound concentration: 50uM -0.13 | [1]; compound concentration: 200uM -0.934 | [2]; compound concentration: 50uM -0.103 | [2]; compound concentration: 200uM -0.476 | [3]; compound concentration: 50uM 0.274 | [3]; compound concentration: 200uM -0.808 | [4]; compound concentration: 50uM 0.181 | [4]; compound concentration: 200uM -0.179 | [5]; compound concentration: 50uM 0.189 | [5]; compound concentration: 200uM -0.754 | [6]; compound concentration: 50uM -0.48 | [6]; compound concentration: 200uM -0.823 | [7]; compound concentration: 50uM -0.354 | [7]; compound concentration: 200uM -0.47

USP46 (UniProt P62068)
Sequence of UniProt P62068 (P62068 whole entry): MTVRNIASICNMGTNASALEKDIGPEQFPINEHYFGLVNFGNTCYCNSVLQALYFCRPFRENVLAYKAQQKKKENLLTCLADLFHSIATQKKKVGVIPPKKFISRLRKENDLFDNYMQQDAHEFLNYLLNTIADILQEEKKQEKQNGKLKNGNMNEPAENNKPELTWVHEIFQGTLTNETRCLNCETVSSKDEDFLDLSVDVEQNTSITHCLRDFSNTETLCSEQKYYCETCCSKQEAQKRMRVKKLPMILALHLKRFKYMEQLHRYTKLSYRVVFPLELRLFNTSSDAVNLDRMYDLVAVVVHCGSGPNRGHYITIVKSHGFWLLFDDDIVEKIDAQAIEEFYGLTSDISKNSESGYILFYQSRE
inactive: [1]; compound concentration: 50uM 0.00875 | [1]; compound concentration: 200uM -0.386 | [2]; compound concentration: 50uM -0.283 | [2]; compound concentration: 200uM -0.392 | [3]; compound concentration: 50uM -0.496 | [3]; compound concentration: 200uM -0.363 | [4]; compound concentration: 50uM 0.0697 | [4]; compound concentration: 200uM -0.0122 | [5]; compound concentration: 50uM -0.118 | [5]; compound concentration: 200uM -0.18 | [8]; compound concentration: 0.78uM -0.00158 | [8]; compound concentration: 1.56uM -0.0881 | [8]; compound concentration: 3.13uM -0.475 | [8]; compound concentration: 6.25uM -0.276 | [8]; compound concentration: 12.5uM -0.393 | [8]; compound concentration: 25uM -0.421 | [8]; compound concentration: 50uM -0.311 | [8]; compound concentration: 100uM 0.116 | [8]; compound concentration: 200uM -0.326 | [9]; compound concentration: 0.78uM -0.158 | [9]; compound concentration: 1.56uM -0.00787 | [9]; compound concentration: 3.13uM 0.116 | [9]; compound concentration: 6.25uM 0.0618 | [9]; compound concentration: 12.5uM 0.00378 | [9]; compound concentration: 25uM -0.153 | [9]; compound concentration: 50uM -0.14 | [9]; compound concentration: 100uM -0.166 | [9]; compound concentration: 200uM -0.243 | [10]; compound concentration: 0.78uM 0.11 | [10]; compound concentration: 1.56uM -0.348 | [10]; compound concentration: 3.13uM -0.0607 | [10]; compound concentration: 6.25uM -0.153 | [10]; compound concentration: 12.5uM 0.0225 | [10]; compound concentration: 25uM -0.138 | [10]; compound concentration: 50uM 0.0154 | [10]; compound concentration: 100uM -0.107 | [10]; compound concentration: 200uM -0.288 | [6]; compound concentration: 50uM -0.0362 | [7]; compound concentration: 50uM -0.446 | [7]; compound concentration: 200uM -0.735
active: [6]; compound concentration: 200uM -1.5

USP19 (UniProt O94966)
Sequence of UniProt O94966 (O94966 whole entry): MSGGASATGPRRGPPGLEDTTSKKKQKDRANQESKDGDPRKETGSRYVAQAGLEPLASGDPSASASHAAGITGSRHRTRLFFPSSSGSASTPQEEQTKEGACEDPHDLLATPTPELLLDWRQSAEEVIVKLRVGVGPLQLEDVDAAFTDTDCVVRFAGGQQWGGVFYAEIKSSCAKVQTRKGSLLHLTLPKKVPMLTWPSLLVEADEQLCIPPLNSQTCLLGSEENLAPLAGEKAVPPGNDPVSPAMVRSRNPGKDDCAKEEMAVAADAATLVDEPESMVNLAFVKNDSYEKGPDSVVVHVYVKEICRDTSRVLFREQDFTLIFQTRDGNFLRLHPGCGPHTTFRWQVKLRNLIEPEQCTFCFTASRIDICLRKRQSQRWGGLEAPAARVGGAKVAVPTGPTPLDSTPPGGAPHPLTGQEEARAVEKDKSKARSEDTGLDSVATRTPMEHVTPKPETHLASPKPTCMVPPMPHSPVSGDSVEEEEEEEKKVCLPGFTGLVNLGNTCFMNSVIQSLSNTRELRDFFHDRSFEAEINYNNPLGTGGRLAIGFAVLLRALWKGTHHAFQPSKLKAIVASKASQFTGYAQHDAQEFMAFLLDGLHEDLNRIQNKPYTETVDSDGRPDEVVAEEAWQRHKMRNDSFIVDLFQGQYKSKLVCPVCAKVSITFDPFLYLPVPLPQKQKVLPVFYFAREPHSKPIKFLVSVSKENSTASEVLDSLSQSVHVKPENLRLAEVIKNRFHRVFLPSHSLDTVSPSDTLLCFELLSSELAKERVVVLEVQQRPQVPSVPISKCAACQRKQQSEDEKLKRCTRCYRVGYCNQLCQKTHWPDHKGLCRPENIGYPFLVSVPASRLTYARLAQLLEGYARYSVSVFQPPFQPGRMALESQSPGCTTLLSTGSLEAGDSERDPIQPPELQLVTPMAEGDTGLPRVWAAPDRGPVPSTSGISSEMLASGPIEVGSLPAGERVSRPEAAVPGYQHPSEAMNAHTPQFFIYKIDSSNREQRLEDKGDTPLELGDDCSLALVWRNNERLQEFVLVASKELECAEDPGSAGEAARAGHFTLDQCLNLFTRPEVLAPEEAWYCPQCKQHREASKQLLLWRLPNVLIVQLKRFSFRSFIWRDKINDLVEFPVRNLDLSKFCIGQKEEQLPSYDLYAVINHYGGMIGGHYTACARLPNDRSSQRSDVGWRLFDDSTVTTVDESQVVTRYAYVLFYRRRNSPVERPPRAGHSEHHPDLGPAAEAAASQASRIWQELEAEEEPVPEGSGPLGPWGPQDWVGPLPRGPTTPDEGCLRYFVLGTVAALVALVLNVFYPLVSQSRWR
inactive: [1]; compound concentration: 50uM -0.285 | [1]; compound concentration: 200uM -0.845 | [2]; compound concentration: 50uM -0.191 | [2]; compound concentration: 200uM -0.286 | [3]; compound concentration: 50uM -0.264 | [4]; compound concentration: 50uM 0.00316 | [4]; compound concentration: 200uM -0.0581 | [5]; compound concentration: 50uM -0.218 | [5]; compound concentration: 200uM -0.211 | [8]; compound concentration: 0.78uM 0.0115 | [8]; compound concentration: 1.56uM 0.0325 | [8]; compound concentration: 3.13uM -0.14 | [8]; compound concentration: 6.25uM -0.00117 | [8]; compound concentration: 12.5uM -0.0872 | [8]; compound concentration: 25uM -0.173 | [8]; compound concentration: 50uM -0.131 | [8]; compound concentration: 100uM -0.081 | [8]; compound concentration: 200uM -0.216 | [9]; compound concentration: 0.78uM -0.105 | [9]; compound concentration: 1.56uM -0.0178 | [9]; compound concentration: 3.13uM -0.00588 | [9]; compound concentration: 6.25uM 0.0401 | [9]; compound concentration: 12.5uM -0.0591 | [9]; compound concentration: 25uM -0.121 | [9]; compound concentration: 50uM -0.26 | [9]; compound concentration: 100uM -0.182 | [9]; compound concentration: 200uM -0.339 | [10]; compound concentration: 0.78uM -0.0486 | [10]; compound concentration: 1.56uM -0.0156 | [10]; compound concentration: 3.13uM 0.00736 | [10]; compound concentration: 6.25uM 0.0504 | [10]; compound concentration: 12.5uM -0.0195 | [10]; compound concentration: 25uM -0.0989 | [10]; compound concentration: 50uM -0.0366 | [10]; compound concentration: 100uM -0.126 | [10]; compound concentration: 200uM -0.311 | [6]; compound concentration: 50uM -0.648
active: [3]; compound concentration: 200uM -1.13 | [6]; compound concentration: 200uM -2.38 | [7]; compound concentration: 50uM -1.67 | [7]; compound concentration: 200uM -3.32

PSMD7 (UniProt P51665)
Sequence of UniProt P51665 (P51665 whole entry): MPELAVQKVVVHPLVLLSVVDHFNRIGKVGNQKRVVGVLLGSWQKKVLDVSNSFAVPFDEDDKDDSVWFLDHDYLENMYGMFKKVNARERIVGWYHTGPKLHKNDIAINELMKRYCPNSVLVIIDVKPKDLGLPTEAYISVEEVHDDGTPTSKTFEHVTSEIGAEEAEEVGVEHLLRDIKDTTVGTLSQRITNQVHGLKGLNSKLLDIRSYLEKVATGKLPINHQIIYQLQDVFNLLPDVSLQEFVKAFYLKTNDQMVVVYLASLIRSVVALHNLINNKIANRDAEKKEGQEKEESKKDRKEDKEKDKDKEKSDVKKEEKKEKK
inactive: [1]; compound concentration: 50uM 0.0196 | [1]; compound concentration: 200uM -0.639 | [2]; compound concentration: 50uM -1.31 | [2]; compound concentration: 200uM 0.533 | [3]; compound concentration: 50uM -3.61 | [3]; compound concentration: 200uM 0.0399 | [4]; compound concentration: 50uM 0.173 | [4]; compound concentration: 200uM 0.483 | [5]; compound concentration: 50uM 1.07 | [5]; compound concentration: 200uM 1 | [8]; compound concentration: 0.78uM -0.113 | [8]; compound concentration: 1.56uM -0.191 | [8]; compound concentration: 3.13uM -0.247 | [8]; compound concentration: 6.25uM -0.311 | [8]; compound concentration: 12.5uM -0.243 | [8]; compound concentration: 25uM -0.439 | [8]; compound concentration: 50uM -0.166 | [8]; compound concentration: 100uM 0.0296 | [8]; compound concentration: 200uM -0.486 | [9]; compound concentration: 0.78uM -0.113 | [9]; compound concentration: 1.56uM 0.319 | [9]; compound concentration: 3.13uM 0.0163 | [9]; compound concentration: 6.25uM -0.0645 | [9]; compound concentration: 12.5uM 0.0151 | [9]; compound concentration: 25uM 0.0566 | [9]; compound concentration: 50uM -0.252 | [9]; compound concentration: 100uM 0.0397 | [9]; compound concentration: 200uM 0.357 | [10]; compound concentration: 0.78uM 0.0931 | [10]; compound concentration: 1.56uM 0.0292 | [10]; compound concentration: 3.13uM 0.0943 | [10]; compound concentration: 6.25uM -0.111 | [10]; compound concentration: 12.5uM -0.00799 | [10]; compound concentration: 25uM -0.0922 | [10]; compound concentration: 50uM 0.0424 | [10]; compound concentration: 100uM -0.132 | [10]; compound concentration: 200uM -0.169 | [6]; compound concentration: 50uM 0.122 | [6]; compound concentration: 200uM 1.79 | [7]; compound concentration: 50uM 0.742 | [7]; compound concentration: 200uM 0.149

USP47 (UniProt Q96K76)
Sequence of UniProt Q96K76 (Q96K76 whole entry): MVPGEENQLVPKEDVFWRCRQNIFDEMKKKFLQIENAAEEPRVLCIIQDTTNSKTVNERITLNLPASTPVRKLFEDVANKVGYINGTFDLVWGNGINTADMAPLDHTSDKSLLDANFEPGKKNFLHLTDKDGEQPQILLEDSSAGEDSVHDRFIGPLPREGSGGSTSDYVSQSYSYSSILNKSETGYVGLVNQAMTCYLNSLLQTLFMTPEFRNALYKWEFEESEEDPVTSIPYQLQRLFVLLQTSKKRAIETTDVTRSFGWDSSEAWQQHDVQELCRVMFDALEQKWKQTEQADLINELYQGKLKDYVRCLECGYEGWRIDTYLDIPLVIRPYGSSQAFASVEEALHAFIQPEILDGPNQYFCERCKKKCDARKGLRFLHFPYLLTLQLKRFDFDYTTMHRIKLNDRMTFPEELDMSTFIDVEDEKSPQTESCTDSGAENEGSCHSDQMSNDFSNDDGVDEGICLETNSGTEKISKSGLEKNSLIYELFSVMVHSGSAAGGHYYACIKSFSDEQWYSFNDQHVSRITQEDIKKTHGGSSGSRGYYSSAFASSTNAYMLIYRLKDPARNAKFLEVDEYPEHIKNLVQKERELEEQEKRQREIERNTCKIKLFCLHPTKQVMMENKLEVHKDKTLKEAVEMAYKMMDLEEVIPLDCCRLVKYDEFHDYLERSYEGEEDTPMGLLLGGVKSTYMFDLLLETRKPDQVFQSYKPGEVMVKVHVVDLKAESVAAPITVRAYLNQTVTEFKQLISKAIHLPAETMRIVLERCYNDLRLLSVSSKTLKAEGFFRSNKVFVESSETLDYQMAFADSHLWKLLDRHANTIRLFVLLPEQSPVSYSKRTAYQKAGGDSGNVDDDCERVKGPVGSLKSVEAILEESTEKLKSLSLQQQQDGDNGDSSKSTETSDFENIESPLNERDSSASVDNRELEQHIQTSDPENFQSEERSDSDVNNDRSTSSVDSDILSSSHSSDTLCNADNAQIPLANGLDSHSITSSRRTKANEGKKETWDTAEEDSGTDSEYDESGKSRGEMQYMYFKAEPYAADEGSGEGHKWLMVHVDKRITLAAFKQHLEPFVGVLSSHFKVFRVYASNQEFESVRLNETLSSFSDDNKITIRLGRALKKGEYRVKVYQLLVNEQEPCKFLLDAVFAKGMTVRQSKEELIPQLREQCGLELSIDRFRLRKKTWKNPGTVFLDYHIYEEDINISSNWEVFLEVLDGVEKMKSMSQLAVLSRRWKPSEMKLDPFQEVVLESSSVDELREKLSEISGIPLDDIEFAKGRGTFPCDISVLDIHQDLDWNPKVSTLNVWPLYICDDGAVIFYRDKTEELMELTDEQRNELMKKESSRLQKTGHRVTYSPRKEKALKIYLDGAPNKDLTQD
active: [8]; compound concentration: 3.13uM -1.96 | [8]; compound concentration: 6.25uM -1.31 | [8]; compound concentration: 12.5uM -2.62 | [8]; compound concentration: 25uM -2.65 | [8]; compound concentration: 50uM -1.54 | [8]; compound concentration: 100uM -1.65 | [8]; compound concentration: 200uM -1.87 | [9]; compound concentration: 0.78uM -1.55 | [10]; compound concentration: 6.25uM -1.57 | [10]; compound concentration: 100uM -1.22
inactive: [8]; compound concentration: 0.78uM -0.835 | [8]; compound concentration: 1.56uM -0.97 | [9]; compound concentration: 1.56uM -0.399 | [9]; compound concentration: 3.13uM -0.592 | [9]; compound concentration: 6.25uM -0.585 | [9]; compound concentration: 12.5uM -0.654 | [9]; compound concentration: 25uM -0.26 | [9]; compound concentration: 50uM -0.749 | [9]; compound concentration: 100uM -0.609 | [9]; compound concentration: 200uM 0.134 | [10]; compound concentration: 0.78uM -0.545 | [10]; compound concentration: 1.56uM -0.834 | [10]; compound concentration: 3.13uM -0.514 | [10]; compound concentration: 12.5uM -0.725 | [10]; compound concentration: 25uM -0.536 | [10]; compound concentration: 50uM -0.911 | [10]; compound concentration: 200uM -0.929
